Assays:
Assay in all cases: DAPPL (digital affinity profiling via proximity ligation, sequencing); 10 mM Tris-HCl pH 7.5, 50 mM NaCl, 1 mM DTT, 4% glycerol, room temperature, 30 min; GST-TFs on glutathione beads, 16-mer random dsDNA library, 0.1% formaldehyde crosslink after washing; high values mean tight binding
FEV = biological target: T1, FEV (Homo sapiens, UniProt Q99581 1-238); settings: protein: recombinant; tags: N-terminal GST; dsDNA, one strand shown
T1 sequence: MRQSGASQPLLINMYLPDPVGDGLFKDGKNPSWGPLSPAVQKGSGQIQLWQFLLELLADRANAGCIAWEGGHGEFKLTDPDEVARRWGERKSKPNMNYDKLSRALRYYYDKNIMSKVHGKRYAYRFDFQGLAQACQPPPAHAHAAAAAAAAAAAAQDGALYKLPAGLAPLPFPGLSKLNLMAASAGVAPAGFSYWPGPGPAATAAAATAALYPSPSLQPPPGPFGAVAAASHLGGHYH
Method in brief: (§1)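 Binding signal is given per hexamer as its read frequency for a factor divided by its frequency in the tag-only sample. GST-fused human transcription factors were expressed in yeast, captured on glutathione beads, barcoded with DNA and pooled with that sample, then incubated with 200 nmole of a 16-mer random double-stranded DNA library in Tris/NaCl/DTT/glycerol buffer for 30 min at room temperature. The pools were then washed, crosslinked, proximity-ligated, amplified by PCR and sequenced on an Illumina NextSeq500.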

ETV5 = ETV5 (Homo sapiens, UniProt P41161 1-510); settings: protein: recombinant; tags: N-terminal GST; dsDNA, one strand shown
Method in brief: as §1

HSF1 = HSF1 (Homo sapiens, UniProt Q00613 1-529); settings: protein: recombinant; tags: N-terminal GST; chain copies: 3; dsDNA, one strand shown
Method in brief: as §1

SPIC = biological target: T2, SPIC (Homo sapiens, UniProt Q8N5J4 1-248); settings: protein: recombinant; tags: N-terminal GST; dsDNA, one strand shown
T2 sequence: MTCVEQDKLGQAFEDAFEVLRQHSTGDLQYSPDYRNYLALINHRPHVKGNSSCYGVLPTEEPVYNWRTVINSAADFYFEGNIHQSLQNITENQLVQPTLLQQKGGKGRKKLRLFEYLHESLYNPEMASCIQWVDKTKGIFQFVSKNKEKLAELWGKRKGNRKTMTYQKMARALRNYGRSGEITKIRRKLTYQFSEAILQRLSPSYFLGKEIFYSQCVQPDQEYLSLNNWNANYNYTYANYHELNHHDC
Method in brief: as §1

ELF4 = ELF4 (Homo sapiens, UniProt Q99607 1-663); settings: protein: recombinant; tags: N-terminal GST; dsDNA, one strand shown
Method in brief: as §1

ELK4 = biological target: T3, ELK4 (Homo sapiens, UniProt P28324-2 1-405); settings: protein: recombinant; tags: N-terminal GST; dsDNA, one strand shown
T3 sequence: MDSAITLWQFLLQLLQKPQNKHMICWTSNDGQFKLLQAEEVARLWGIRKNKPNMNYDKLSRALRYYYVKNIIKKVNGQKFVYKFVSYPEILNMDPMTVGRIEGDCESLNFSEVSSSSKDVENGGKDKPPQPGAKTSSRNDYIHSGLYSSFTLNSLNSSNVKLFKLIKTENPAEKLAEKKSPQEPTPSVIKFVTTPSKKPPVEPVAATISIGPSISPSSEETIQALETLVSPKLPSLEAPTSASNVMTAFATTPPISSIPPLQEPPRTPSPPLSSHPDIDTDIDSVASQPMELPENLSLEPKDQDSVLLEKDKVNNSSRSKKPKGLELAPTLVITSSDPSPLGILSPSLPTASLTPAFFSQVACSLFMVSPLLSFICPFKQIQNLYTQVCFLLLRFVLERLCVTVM
Method in brief: as §1

ETV2 = biological target: T4, ETV2 (Homo sapiens, UniProt O00321 1-342); settings: protein: recombinant; tags: N-terminal GST; dsDNA, one strand shown
T4 sequence: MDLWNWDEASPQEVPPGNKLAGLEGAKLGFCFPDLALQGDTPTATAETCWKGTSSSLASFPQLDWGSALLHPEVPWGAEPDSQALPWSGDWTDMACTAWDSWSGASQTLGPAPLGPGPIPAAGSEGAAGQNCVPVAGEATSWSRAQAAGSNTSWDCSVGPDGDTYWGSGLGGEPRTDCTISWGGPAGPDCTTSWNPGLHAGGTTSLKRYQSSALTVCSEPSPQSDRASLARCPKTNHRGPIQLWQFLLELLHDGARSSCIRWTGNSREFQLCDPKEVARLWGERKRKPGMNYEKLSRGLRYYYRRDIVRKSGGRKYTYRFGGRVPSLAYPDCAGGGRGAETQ
Method in brief: as §1

ELF3 = biological target: T5, ELF3 (Homo sapiens, UniProt P78545 1-371); settings: protein: recombinant; tags: N-terminal GST; dsDNA, one strand shown
T5 sequence: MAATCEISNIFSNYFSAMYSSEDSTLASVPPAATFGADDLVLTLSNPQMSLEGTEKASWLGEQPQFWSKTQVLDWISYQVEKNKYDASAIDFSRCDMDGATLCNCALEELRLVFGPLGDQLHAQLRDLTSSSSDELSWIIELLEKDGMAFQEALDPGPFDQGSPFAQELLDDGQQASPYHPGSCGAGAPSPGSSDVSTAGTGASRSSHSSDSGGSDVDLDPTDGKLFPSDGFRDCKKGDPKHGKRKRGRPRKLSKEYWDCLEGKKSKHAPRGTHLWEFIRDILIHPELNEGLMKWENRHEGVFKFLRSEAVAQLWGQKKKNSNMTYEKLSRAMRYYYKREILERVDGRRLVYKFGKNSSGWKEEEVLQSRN
Method in brief: as §1

CRX = CRX (Homo sapiens, UniProt O43186 1-299); settings: protein: recombinant; tags: N-terminal GST; dsDNA, one strand shown
Method in brief: as §1

ETV1 = ETV1 (Homo sapiens, UniProt P50549 1-477); settings: protein: recombinant; tags: N-terminal GST; dsDNA, one strand shown
Method in brief: as §1

ERF = biological target: T6, ERF (Homo sapiens, UniProt P50548 1-548); settings: protein: recombinant; tags: N-terminal GST; dsDNA, one strand shown
T6 sequence: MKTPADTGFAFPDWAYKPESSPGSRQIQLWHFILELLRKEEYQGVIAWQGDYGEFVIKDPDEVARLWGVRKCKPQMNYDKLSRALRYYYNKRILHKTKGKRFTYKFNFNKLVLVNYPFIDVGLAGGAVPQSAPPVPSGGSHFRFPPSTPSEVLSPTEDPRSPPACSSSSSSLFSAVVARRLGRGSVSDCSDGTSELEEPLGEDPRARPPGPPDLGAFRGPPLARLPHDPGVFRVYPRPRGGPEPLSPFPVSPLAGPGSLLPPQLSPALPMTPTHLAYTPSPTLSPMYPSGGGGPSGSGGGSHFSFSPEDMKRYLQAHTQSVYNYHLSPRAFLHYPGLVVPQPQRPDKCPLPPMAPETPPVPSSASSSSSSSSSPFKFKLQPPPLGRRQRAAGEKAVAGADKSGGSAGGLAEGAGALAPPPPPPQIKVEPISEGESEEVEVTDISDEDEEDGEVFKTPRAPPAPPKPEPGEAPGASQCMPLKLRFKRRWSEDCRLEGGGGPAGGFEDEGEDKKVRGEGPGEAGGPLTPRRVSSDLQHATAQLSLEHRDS
Method in brief: as §1

ETV3L = biological target: T7, ETV3L (Homo sapiens, UniProt Q6ZN32 1-361); settings: protein: recombinant; tags: N-terminal GST; dsDNA, one strand shown
T7 sequence: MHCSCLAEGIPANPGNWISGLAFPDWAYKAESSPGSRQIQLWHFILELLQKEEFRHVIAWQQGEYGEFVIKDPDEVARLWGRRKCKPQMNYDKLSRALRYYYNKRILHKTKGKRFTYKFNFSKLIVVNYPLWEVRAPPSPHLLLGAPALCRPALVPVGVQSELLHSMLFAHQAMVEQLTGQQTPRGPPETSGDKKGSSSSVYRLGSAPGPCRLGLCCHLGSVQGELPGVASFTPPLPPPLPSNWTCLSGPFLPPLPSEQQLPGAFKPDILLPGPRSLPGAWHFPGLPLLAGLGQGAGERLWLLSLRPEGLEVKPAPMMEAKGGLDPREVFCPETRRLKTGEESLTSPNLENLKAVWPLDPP
Method in brief: as §1

ETS2 = biological target: T8, ETS2 (Homo sapiens, UniProt P15036 1-469); settings: protein: recombinant; tags: N-terminal GST; dsDNA, one strand shown
T8 sequence: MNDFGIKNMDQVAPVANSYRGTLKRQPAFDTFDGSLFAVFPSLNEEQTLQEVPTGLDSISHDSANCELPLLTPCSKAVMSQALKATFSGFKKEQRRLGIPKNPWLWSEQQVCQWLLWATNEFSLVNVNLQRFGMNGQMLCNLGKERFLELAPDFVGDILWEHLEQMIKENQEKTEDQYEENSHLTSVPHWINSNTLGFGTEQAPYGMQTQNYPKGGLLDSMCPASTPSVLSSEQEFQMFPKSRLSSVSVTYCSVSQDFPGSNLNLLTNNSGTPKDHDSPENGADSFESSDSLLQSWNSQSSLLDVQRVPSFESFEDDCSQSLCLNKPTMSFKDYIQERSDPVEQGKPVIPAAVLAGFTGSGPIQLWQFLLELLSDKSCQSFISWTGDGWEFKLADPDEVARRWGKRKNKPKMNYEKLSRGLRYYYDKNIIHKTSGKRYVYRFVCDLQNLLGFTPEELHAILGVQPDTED
Method in brief: as §1

SPDEF = biological target: T9, SPDEF (Homo sapiens, UniProt O95238 1-335); settings: protein: recombinant; tags: N-terminal GST; dsDNA, one strand shown
T9 sequence: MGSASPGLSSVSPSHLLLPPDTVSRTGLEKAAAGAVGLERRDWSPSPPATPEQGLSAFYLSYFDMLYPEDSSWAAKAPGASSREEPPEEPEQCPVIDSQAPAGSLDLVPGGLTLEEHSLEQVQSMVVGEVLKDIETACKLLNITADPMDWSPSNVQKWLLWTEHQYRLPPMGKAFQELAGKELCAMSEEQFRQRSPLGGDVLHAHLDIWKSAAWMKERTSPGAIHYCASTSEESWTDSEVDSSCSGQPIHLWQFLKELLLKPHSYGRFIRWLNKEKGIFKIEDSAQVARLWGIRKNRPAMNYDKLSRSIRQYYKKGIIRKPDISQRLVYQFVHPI
Method in brief: as §1

ETV7 = biological target: T10, ETV7 (Homo sapiens, UniProt Q9Y603 1-341); settings: protein: recombinant; tags: N-terminal GST; dsDNA, one strand shown
T10 sequence: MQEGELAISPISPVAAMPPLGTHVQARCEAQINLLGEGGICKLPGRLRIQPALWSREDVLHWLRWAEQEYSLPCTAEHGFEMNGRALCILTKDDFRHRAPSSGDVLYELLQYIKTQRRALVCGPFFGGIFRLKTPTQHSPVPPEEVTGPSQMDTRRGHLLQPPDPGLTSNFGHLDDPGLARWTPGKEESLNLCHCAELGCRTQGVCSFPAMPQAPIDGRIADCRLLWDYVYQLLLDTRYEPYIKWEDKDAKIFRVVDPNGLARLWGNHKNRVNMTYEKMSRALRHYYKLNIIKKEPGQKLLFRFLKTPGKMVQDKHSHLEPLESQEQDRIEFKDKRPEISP
Method in brief: as §1

ELF5 = biological target: T11, ELF5 (Homo sapiens, UniProt Q9UKW6-2 1-255); settings: protein: recombinant; tags: N-terminal GST; dsDNA, one strand shown
T11 sequence: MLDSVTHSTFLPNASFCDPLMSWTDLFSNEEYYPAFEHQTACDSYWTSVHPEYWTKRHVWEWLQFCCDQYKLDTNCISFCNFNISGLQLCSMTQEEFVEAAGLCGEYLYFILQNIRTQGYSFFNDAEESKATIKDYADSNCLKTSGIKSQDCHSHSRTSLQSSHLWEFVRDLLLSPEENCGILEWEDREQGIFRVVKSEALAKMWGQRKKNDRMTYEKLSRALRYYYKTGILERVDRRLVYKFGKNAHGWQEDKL
Method in brief: as §1

ETV3 = biological target: T12, ETV3 (Homo sapiens, UniProt P41162-2 1-143); settings: protein: recombinant; tags: N-terminal GST; dsDNA, one strand shown
T12 sequence: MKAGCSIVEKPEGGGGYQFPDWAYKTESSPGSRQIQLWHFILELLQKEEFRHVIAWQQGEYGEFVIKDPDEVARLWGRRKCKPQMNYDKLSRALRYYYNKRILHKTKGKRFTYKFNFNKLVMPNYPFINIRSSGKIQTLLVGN
Method in brief: as §1

ETV6 = ETV6 (Homo sapiens, UniProt P41212 1-452); settings: protein: recombinant; tags: N-terminal GST; dsDNA, one strand shown
Method in brief: as §1

Sequence of CRX (O43186 whole entry): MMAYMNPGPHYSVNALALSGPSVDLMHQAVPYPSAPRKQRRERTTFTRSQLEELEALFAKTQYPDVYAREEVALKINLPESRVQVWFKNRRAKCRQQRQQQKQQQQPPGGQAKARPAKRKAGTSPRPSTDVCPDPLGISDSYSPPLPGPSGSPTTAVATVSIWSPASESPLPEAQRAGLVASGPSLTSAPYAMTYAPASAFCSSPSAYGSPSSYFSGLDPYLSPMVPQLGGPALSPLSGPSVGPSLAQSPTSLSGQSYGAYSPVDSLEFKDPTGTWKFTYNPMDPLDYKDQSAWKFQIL
Sequence of ETV5 (P41161 whole entry): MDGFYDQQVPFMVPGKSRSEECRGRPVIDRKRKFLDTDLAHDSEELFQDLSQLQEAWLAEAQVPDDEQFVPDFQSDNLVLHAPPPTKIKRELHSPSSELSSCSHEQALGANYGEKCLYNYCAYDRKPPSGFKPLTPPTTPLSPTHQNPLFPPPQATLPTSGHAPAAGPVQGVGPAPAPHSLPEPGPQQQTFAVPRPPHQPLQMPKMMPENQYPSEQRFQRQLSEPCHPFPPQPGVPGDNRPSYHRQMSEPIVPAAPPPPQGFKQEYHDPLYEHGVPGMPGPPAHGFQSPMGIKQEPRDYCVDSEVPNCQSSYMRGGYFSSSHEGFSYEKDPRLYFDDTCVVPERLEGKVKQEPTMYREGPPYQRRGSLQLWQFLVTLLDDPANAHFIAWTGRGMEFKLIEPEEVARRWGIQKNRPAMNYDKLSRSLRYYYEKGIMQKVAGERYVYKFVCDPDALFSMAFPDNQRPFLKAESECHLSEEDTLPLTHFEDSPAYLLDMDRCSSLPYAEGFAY
Sequence of ETV1 (P50549 whole entry): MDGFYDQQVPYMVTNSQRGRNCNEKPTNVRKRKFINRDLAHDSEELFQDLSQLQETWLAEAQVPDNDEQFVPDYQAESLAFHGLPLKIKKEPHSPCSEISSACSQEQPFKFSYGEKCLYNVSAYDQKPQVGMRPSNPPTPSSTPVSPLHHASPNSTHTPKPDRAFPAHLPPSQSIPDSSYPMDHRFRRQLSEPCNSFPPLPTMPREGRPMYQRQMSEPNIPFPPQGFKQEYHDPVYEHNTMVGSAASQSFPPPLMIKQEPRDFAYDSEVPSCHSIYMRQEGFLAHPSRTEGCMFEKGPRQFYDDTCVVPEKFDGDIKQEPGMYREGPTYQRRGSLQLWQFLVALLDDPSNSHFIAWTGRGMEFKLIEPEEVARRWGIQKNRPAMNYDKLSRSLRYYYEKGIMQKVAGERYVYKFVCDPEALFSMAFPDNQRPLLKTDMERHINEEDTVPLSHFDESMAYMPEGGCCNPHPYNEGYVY
Sequence of ETV6 (P41212 whole entry): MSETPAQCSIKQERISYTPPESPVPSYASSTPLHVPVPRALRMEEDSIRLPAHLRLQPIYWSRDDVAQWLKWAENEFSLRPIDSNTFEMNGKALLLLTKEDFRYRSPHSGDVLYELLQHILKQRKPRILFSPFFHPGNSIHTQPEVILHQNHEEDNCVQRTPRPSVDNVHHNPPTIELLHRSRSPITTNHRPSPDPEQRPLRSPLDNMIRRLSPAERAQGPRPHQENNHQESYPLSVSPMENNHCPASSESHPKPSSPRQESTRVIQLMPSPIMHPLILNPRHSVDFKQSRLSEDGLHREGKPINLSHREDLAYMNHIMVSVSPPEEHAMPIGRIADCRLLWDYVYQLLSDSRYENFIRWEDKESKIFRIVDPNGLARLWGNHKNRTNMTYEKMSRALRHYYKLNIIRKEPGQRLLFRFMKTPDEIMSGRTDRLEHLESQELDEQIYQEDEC
Sequence of HSF1 (Q00613 whole entry): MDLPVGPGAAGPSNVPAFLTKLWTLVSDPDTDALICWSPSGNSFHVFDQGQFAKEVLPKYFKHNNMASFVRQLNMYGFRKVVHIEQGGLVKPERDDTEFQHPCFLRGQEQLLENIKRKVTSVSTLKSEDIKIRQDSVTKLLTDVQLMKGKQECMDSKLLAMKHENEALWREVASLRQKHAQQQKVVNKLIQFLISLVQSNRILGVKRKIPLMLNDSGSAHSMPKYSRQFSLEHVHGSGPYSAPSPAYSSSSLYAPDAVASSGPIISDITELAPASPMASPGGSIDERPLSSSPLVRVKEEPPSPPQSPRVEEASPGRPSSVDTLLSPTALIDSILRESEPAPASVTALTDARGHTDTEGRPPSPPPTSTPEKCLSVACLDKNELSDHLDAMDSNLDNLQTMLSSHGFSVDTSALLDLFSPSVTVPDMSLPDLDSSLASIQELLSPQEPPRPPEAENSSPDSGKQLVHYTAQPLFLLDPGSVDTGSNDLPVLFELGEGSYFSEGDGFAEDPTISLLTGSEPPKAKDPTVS
Sequence of ELF4 (Q99607 whole entry): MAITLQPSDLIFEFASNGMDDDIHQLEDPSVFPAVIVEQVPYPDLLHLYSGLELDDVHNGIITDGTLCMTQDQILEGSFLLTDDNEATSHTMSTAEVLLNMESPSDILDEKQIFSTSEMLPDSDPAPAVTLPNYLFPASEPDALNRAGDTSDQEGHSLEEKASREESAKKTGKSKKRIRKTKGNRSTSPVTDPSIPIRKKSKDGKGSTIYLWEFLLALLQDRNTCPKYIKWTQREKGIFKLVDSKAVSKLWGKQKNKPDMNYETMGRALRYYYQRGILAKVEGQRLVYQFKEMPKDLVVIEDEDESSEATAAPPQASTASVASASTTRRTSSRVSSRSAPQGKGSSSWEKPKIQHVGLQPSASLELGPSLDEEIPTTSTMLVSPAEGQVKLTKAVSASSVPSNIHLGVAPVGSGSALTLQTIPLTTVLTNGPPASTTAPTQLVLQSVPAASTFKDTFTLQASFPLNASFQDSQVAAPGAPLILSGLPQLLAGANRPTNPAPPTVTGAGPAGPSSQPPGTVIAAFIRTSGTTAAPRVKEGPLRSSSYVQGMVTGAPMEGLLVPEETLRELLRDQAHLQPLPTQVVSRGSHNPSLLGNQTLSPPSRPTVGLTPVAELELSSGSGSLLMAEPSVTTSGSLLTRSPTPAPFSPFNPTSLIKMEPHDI

With ATGACC the binding signal (FEV) was 1.63 fold enrichment (6-mer frequency, TF over GST control), the binding signal (ETV5) was 1.54 fold enrichment (6-mer frequency, TF over GST control) and the binding signal (HSF1) was 1.42 fold enrichment (6-mer frequency, TF over GST control). For the same sequence, the binding signal (SPIC) was 1.38 fold enrichment (6-mer frequency, TF over GST control), the binding signal (ELF4) was 1.66 fold enrichment (6-mer frequency, TF over GST control) and the binding signal (ELK4) was 1.54 fold enrichment (6-mer frequency, TF over GST control). For the same sequence, the binding signal (ETV2) was 1.76 fold enrichment (6-mer frequency, TF over GST control), the binding signal (ELF3) was 1.63 fold enrichment (6-mer frequency, TF over GST control) and the binding signal (CRX) was 1.31 fold enrichment (6-mer frequency, TF over GST control). The binding signal (ETV1) was 1.62 fold enrichment (6-mer frequency, TF over GST control), the binding signal (ERF) was 1.42 fold enrichment (6-mer frequency, TF over GST control) and the binding signal (ETV3L) was 1.51 fold enrichment (6-mer frequency, TF over GST control). For the same sequence, the binding signal (ETS2) was 1.66 fold enrichment (6-mer frequency, TF over GST control), the binding signal (SPDEF) was 1.59 fold enrichment (6-mer frequency, TF over GST control) and the binding signal (ETV7) was 1.51 fold enrichment (6-mer frequency, TF over GST control). The binding signal (ELF5) was 1.56 fold enrichment (6-mer frequency, TF over GST control), the binding signal (ETV3) was 1.47 fold enrichment (6-mer frequency, TF over GST control) and the binding signal (ETV6) was 1.53 fold enrichment (6-mer frequency, TF over GST control).

Reference: paper PMC7862700, “An all-to-all approach to the identification of sequence-specific readers for epigenetic DNA modifications on cytosine”
